# Compound activity from PubChem BioAssay.
# Shown is part of a subset that was picked to be rich in hits.
# FECH inh: blocks human mitochondrial ferrochelatase activity; purified FECH, Ni-mesoporphyrin absorbance 550 nm; calls only at 10 µM (by protocol); actives 3.3% (n = 20,000); AID 1671448;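 active = enzyme reaction rate more than 3 SD below the solvent-only control wells on the same plate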;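 also: lower slope than DMSO wells means FECH inhibition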
# Target sequence (P22830 whole entry, looked up): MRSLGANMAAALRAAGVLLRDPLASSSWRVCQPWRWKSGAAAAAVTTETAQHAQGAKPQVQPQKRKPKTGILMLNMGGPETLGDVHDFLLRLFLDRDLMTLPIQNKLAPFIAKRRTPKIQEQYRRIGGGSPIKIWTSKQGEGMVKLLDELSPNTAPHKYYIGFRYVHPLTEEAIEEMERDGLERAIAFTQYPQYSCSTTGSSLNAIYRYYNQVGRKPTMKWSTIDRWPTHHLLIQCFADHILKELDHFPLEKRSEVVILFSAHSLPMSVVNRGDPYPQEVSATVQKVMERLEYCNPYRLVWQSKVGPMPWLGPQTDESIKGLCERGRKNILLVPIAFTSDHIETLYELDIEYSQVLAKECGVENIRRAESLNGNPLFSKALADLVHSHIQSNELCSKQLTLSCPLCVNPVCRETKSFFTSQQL
# Calls only; i = inactive; + = active, no number.
SMILES,FECH inh
CCOC(=O)c1cc2ccsc2n1CC(=O)N(CC)c1ccccc1,+
O=C(NCCN1CCCCCC1)c1cccn1-c1nnc(N2CCCCC2)s1,i
Cc1cccc(NC(=O)CC(=O)NC[C@@H]2CCCO2)c1C,i
Cc1ccc(S(=O)(=O)N(Cc2ccccc2C)c2nc3nc(C)c(Cl)c(C)n3n2)cc1,i
Cc1cc2c(cc1S(=O)(=O)N1CCCC1C(=O)N1CCc3ccccc31)OCC(=O)N2 (stereo not drawn),+
COc1ccc(CCNC(=O)CN2CCN(Cc3ccc(F)cc3Cl)S2(=O)=O)cc1OC,+
CC(=O)N1c2ccc(S(=O)(=O)N3CCCCC3)cc2CC1C(=O)Nc1ccncc1 (stereo not drawn),i
COc1ccccc1CNc1nc2nc(CNc3cccc(C(F)(F)F)c3)cc(=O)n2[nH]1,i
O=C(CCN1CCCCO1)NCC(c1ccccc1)C1CCCC1 (stereo not drawn),+
CCc1ccc2c(c1)-c1ccccc1S(=O)(=O)N2CC(=O)NCCc1ccc(OC)c(OC)c1,i
COc1ccc(CN(Cc2cccc(F)c2)C(=O)c2ccc(=O)[nH]c2)cc1,i
NC(=O)C1(N2CCCCC2)CCN(c2ncnc3sc4c(c23)CCNC4)CC1,i
CCOc1ccc(Cn2c(CNS(=O)(=O)c3ccccc3)nc3cccnc32)cc1,i
Cc1ccc(CN2CCCN(Cc3c(C)cc(C)cc3C)S2(=O)=O)cc1,i
CCCNC(=O)CSCc1nc(-c2ccccc2)no1,i
CCCc1cc(=O)[nH]c(SCc2nc(-c3cccc(Cl)c3)oc2C)n1,i
Cc1ccc(Cl)cc1NCc1cc(=O)n2[nH]c(-c3ccc(C(C)(C)C)cc3)nc2n1,+
CC1c2cccn2CCN1C(=O)CNS(=O)(=O)c1cccs1 (stereo not drawn),i
CCn1cnnc1CN(C)C1CCN(Cc2ccccc2)CC1,i
COc1cc(OC)c(NC(=O)CN2CCCN(Cc3cc(C)ccc3C)S2(=O)=O)cc1Cl,+
Cc1cccc(-c2nc3nc(CN4CCCC4)cc(=O)n3[nH]2)c1,i
CCOC(=O)c1c(NC(=O)c2ccco2)sc2c1CCN(C(C)C)C2,i
CCC(=O)Nc1nc2n(n1)C(c1c(F)cccc1Cl)C=C(c1ccccc1)N2 (stereo not drawn),+
Cc1cccc(-c2cc(N3CCN(S(=O)(=O)c4c(C)noc4C)CC3)ncn2)c1,i
Cc1nc(C(C)C)cc(N(C)Cc2ncccc2C)n1,+
SMILES,FECH inh
Cc1ccc(NC(C)(C(=O)NCc2c(C)n[nH]c2C)c2ccccc2)cc1 (stereo not drawn),i
Cc1ccnc(NC2CC(=O)N(CCc3cccc(Cl)c3)C2)n1 (stereo not drawn),i
Cc1ccc(NCc2cc(=O)n3[nH]c(NCc4ccccc4)nc3n2)cc1C,i
CN1CCN(C(=O)CN2C(=O)C3CCCCN3c3ccc(C(=O)N(C)C)cc32)CC1 (stereo not drawn),i
CC1CCCCN1S(=O)(=O)c1cc2c(cc1Cl)NC(=O)CO2 (stereo not drawn),i
C=C(C)COc1ccc(C(=O)N(C)C(C)c2cccnc2)cc1 (stereo not drawn),i
c1ccc(-c2ncn(CCCCN3CCCC3)c2-c2ccoc2)cc1,i
CCc1nc(OCC(=O)NCc2ccccn2)c2c(-c3ccc(F)cc3)noc2n1,i
O=c1c2c(nc3nc(CNc4ccccc4Cl)[nH]n13)CCC2,i
CCC(=O)c1ccc(OCC(=O)N2CCN(C(=O)C3CCCO3)CC2)cc1 (stereo not drawn),i
CC(=O)Nc1ccc(Cl)c(C(=O)NC(CF)Cc2ccccc2)c1 (stereo not drawn),i
Cc1nc2nc(CN(C(=O)c3ccccc3F)c3ccccc3)nn2c(C)c1Cl,i
Cc1cc(NC(=O)CC(C)C)n(-c2ncnc3c2cnn3-c2ccc(F)cc2)n1,i
CN(CCc1ccccc1)C1CCCN(C(=O)c2c[nH]c(=O)cc2O)C1 (stereo not drawn),i
Cc1cccc(CN2CCN(CC(=O)Nc3c(C)cccc3C)S2(=O)=O)c1,i
CCc1cccc(NC(=O)C2CCN(c3ccc(-c4cccs4)nn3)CC2)c1,i
CCS(=O)(=O)N1CCN(c2cc(-c3cccc(OC)c3)ncn2)CC1,i
Cc1ccc(NC(=O)CN2C(=O)CN(C)C(=O)c3ccccc32)c(Br)c1,i
Cc1ccc(NC(=O)CN2C(=O)CCc3cc(S(=O)(=O)N4CCCC4)ccc32)nc1,i
CC(C)c1nc(CN(C)Cc2cc3ccccc3[nH]c2=O)cs1,i
COc1ccc(N2CCCS2(=O)=O)cc1NC(=O)COc1ccccc1,i
CCc1ccc2c(c1)-c1ccccc1S(=O)(=O)N2CC(=O)Nc1ccccc1Oc1ccccc1,i
COCCNc1nc(Nc2ccc(Cl)cc2)c2cnn(-c3ccccc3)c2n1,i
CCc1ccc2c(c1)-c1ccccc1S(=O)(=O)N2CC(=O)N1CCN(CC)CC1,+
COc1ccccc1CNC(=O)CNCc1cc(F)ccc1F,i
SMILES,FECH inh
CCCn1ccnc1-c1nccn1CCC(N)=O,i
CCNC(=O)CN1c2ccc(Br)cc2-c2ccccc2S1(=O)=O,+
COc1ccccc1CNC(=O)CN1c2ccc(Br)cc2-c2ccccc2S1(=O)=O,i
CCCCC(=O)Nc1cc(C)nn1-c1ncnc2c1cnn2-c1ccc(F)cc1,i
NS(=O)(=O)c1ccc(NS(=O)(=O)c2cc(C(=O)N3CCCC3)cs2)cc1,i
COc1ccc(C)cc1NC(=O)CN1c2ccc(Br)cc2-c2ccccc2S1(=O)=O,+
Cc1cccc(CN2CC=C(C(=O)Nc3ccc(C)c(Cl)c3)CC2)c1,i
